Compound activity from PubChem BioAssay.
Tb PYK inh: qHTS of Trypanosoma Brucei Inhibitors; pyruvate kinase (Trypanosoma brucei), Q57TT1; Potency, µM (highest dose often 76.8 µM), for the others: at the highest dose activity, negative = inhibition, actives largely listed as inhibitors; TbPYK enzyme, Kinase-Glo Plus ATP luminescence, 45 min; 410,000 tested, 0.12% active; further: on the % scale 0 is the no-effect control and ±100 the full control effect; nearly all actives have a fitted effect of over 50% in size
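Readout: single end-point luminescence (Kinase-Glo Plus, 10 min). Reaction conditions were TbPYK/substrate plus 130 uM ADP, 45 min at RT, pH 7.2 TEA buffer. No-enzyme wells served as controls, and data were normalized before concentration-response fitting.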
Sm TGR inh: qHTS Assay for the Inhibitors of Schistosoma Mansoni Peroxiredoxins | purified TGR, DTNB reduction, TNB absorbance 405 nm | Potency, µM (series often up to 114 µM), without a hit: at the top dose activity change, negative = inhibition, most hits filed as inhibitors | 360,000 tested, 3% active | AID 485364, 2010; further: on the % scale 0 is the no-effect control and ±100 the full control effect; nearly all actives have a fitted effect of over 60% in size
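First, TGR (20 nM dispensed) and NADPH were mixed with compound. Second, a 15 min room-temperature incubation followed. Third, further NADPH and then DTNB were added to start the reaction. Finally, TNB absorbance was monitored kinetically.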
SARS PLpro yeast: qHTS of Yeast-based Assay for SARS-CoV PLP; S. cerevisiae expressing SARS-CoV PLpro, growth rescue; Potency, µM (titrated, usually from 32.9 µM), inactives show at the top dose activity, positive = growth rescue, most hits filed as activators; 330,000 tested, 0.19% active; AID 485353, 2010; calls by dose curve; further: 0% is about no effect; nearly all actives have a fitted effect of over 55% in size
RE007 growth inh: qHTS Assay for Inhibitors of the HIV-1 protein Vpr; S. pombe RE007 Vpr strain, BacTiter-Glo ATP luminescence, 24 h; Potency, µM (titrated, usually from 92.2 µM), for inactives: top-dose activity change, negative = less growth, hits mostly inhibitors; 360,000 tested, 0.21% active; active means well fitted falling curve with a large enough effect; inconclusive means small, poorly fitted or top-dose-only effect; inactive means no such curve, though single readings can be large or run the other way; further: on the % scale 0 is the no-effect control and ±100 the full control effect; nearly all actives have a fitted effect of over 50% in size
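Fission yeast RE007 carrying one integrated HIV-1 vpr copy, seeded at OD 0.01 in PMG+AL medium with 23 nL pinned compound. Grown 24 h at 30 degrees; viability read by BacTiter-Glo luminescence after 5 min.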
LmPK inh: qHTS Assay for Inhibitors of Leishmania Mexicana Pyruvate Kinase (LmPK). Potency, µM (top dose mostly 57.5 µM), without a hit: at the top dose activity change, negative = inhibition, hits mostly inhibitors. AID 1721, 2009. purified LmPK, Kinase-Glo ATP luminescence, 1 h. 290,000 tested, 0.37% active; further: on the % scale 0 is the no-effect control and ±100 the full control effect
Target sequence (Q27686 whole entry, looked up): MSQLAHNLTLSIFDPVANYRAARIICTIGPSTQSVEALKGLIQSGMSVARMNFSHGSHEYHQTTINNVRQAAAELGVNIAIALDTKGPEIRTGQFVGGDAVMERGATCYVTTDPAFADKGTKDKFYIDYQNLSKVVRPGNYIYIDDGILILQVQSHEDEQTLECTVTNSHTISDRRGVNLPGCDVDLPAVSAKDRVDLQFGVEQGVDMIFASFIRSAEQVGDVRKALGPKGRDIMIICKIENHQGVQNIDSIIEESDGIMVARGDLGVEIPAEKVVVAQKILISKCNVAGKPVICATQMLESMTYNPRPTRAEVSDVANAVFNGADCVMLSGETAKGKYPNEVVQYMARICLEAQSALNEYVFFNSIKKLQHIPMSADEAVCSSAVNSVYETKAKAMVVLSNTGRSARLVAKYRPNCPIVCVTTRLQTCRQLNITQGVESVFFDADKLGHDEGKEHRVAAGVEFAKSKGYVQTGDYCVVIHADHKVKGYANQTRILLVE
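Pyruvate kinase activity monitored as ATP production (luciferase luminescence). Conditions: 0.1 nM enzyme, 0.5 mM PEP, 0.1 mM ADP, 1 h, RT; normalized against uninhibited and no-enzyme wells.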
NS1 function inh: qHTS Assay for Inhibitors of Influenza NS1 Protein Function; Potency, µM (titrated, usually from 46.1 µM), for the others: at the top dose activity, positive = more growth; 270,000 tested, 0.4% active; AID 2326, 2010; calls by dose curve; further: actives are rising curves; nearly all actives have a fitted effect of over 50% in size
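S. cerevisiae expressing influenza A NS1, grown in glucose, washed, then diluted 1:100 into pH 6.0 -URA galactose medium with 23 nl compound. Growth recovery read as OD600; NS1-free strain serves as control.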
Active calls of the source: *; ? = inconclusive; · = not tested or not shown; [ ] = dose if it differs, or a comment. Shown are actives, neighbours in structure and some others; about 3.3% of the full set was active somewhere. Unless noted, the call rests on the fitted dose curve; in most records, active means well fitted curve in the direction sought with a large enough effect; inconclusive means small, poorly fitted or top-dose-only effect, or another doubt; inactive means no such curve, though single readings can be large; an effect the other way counts as inactive or inconclusive. Potency means the concentration at half of the fitted maximal effect.

SMILES	Tb PYK inh	Sm TGR inh	SARS PLpro yeast	RE007 growth inh	LmPK inh	NS1 function inh
O=C(O)c1ccccc1-c1ccccc1C(=O)NCc1ccco1	-6.5%	50.1µM*	6.1%	-2.4%	3.3%	-3.7%
O=C1/C(=C/c2cccs2)COc2ccccc21	-28.1%	-4.3%	-23.7%	?	14.1µM*	-8.8%
CC1CN(C(NC(=O)c2ccccc2)C(Cl)(Cl)Cl)CC(C)O1 (stereo unspecified)	-0.1%	20µM*	-1.7%	0.9%	-0.4%	·
Cc1cc(C)c(NC(=O)/C=C\C(=O)O)c([N+](=O)[O-])c1	-13.1%	15.8µM*	-27.7%	31.6µM*	1.6%	-5.3%
COC(=O)c1ccc(-n2c(CCC(=O)O)ccc2-c2ccccc2)cc1	-4.8%	14.1µM*	-3.9%	33.9%	-0.7%	2.4%
CC(=O)Oc1oc(-c2ccccc2)nc1/C=N/c1ccccn1	4.2%	28.2µM*	-2.9%	4.5%	?	-38.2%
O=C(CN1CCCN(Cc2cccc(F)c2)S1(=O)=O)Nc1ccc2c(c1)OCCO2	-4.4%	5.4%	·	·	·	·
Cc1ccc(-c2nn[nH]n2)o1	?	44.7µM*	-3.9%	-10.0%	6.9%	2.6%
O=C(Nc1ccc(C(=O)N2CCCCC2)cc1)c1ccccc1	?	·	·	-11.8%	·	·
CC1(C)S[C@@H]2[C@H](NC(=O)[C@H](N)c3ccccc3)C(=O)N2[C@@H]1C(=O)OCOC(=O)[C@@H]1N2C(=O)C[C@@H]2S(O)(O)C1(C)C	-5.2%	·	·	·	·	·
CCN(CC)CCCNC(=O)c1cn(CC(C)C)c(=O)c2c1c1ccccc1n2C	-6.4%	?	1.4%	-15.8%	1.9%	1.2%
Cc1ccc(C(=O)N(Cc2ccco2)Cc2sccc2C)cc1	-2.3%	-3.9%	·	·	·	·
Cc1ccc2occ(CC(=O)Nc3ccc(Cl)c(C(F)(F)F)c3)c2c1	0.9%	30.2%	·	·	·	·
Cc1ccc(C)c(NC(=O)CN2CCCN(Cc3cccc(Cl)c3)S2(=O)=O)c1	0.3%[15.4 µM]	0.5%	·	·	·	·
Cn1cccc1C(=O)C(=O)Nc1ccccc1C(F)(F)F	-4.4%	19.6%	-1.0%	-0.7%	8.1%	·
COC1=C(OC)C(=O)C(CC=C(C)CCC=C(C)CCC=C(C)CCC=C(C)CCC=C(C)CCC=C(C)CCC=C(C)CCC=C(C)CCC=C(C)CCC=C(C)C)=C(C)C1=O	-0.1%	·	·	·	·	·
Cn1c(=O)c2c(nc(CN3CCN(Cc4ccccc4)CC3)n2CCN2CCOCC2)n(C)c1=O	-6.0%	39.8µM*	1.2%	-16.0%	5.1%	-1.5%
Cc1cc2cc(C(c3nnnn3Cc3ccco3)N3CCc4ccccc4C3)c(=O)[nH]c2cc1C (stereo unspecified)	?	3.55µM*	0.8%	-4.0%	-4.0%	10.1%
COCCNC(=O)c1ccc(CS(=O)(=O)c2c(Cl)cccc2Cl)o1	-15.1%	50.1µM*	-25.9%	5.5%	-6.5%	-0.1%
CC(C)(C)c1ccc(C(=O)N2CC(=O)Nc3ccc(F)cc3C2c2ccc(F)cc2)cc1 (stereo unspecified)	-10.4%	-10.4%	·	·	·	·
Cc1cc2cc(C(c3nnnn3Cc3ccccc3)N3CCc4ccccc43)c(=O)[nH]c2cc1C (stereo unspecified)	5.4%	44.7µM*	-2.3%	-2.5%	8.1%	21.3%
O=C(O)CCC(=O)N1CCN(S(=O)(=O)c2ccc3ccccc3c2)CC1	2.4%	-6.7%	-1.4%	6.6%	-0.8%	0.9%
CCNC(=O)COc1ccc(/C=C2\COc3ccccc3C2=O)cc1OC	-1.3%	39.8µM*	-9.5%	-0.8%	-2.1%	-33.2%
CCCOc1ccc(S(=O)(=O)Nc2ccccn2)c2ccccc12	0.5%	4.4%	1.3%	2.2%	9.5%	30.9%
C[C@@H]1C[C@H]2[C@@H]3CCC4=CC(=O)C=C[C@]4(C)C3(F)[C@@H](O)C[C@]2(C)[C@@]1(O)C(=O)CO (stereo partly specified)	0.0%	·	·	·	·	·
C[N+]1(C)CCO[C@](O)(c2ccccc2)C1	·	·	·	·	·	-7.2%
Cc1cc(C)c(NC(=O)/C=C\C(=O)O)c(Cl)c1	-18.5%	35.5µM*	-72.2%	5.7%	4.6%	-19.8%
Cc1ccc(N2NC3(CCN(C(N)=O)CC3)NC2=O)cc1	-8.4%	39.8µM*	-1.1%	39.3%	1.3%	-1.6%
c1ccc(COC2CCCN(Cc3nc(-c4cnccn4)no3)C2)nc1 (stereo unspecified)	1.5%	?	0.0%	17.8%	-5.1%	10.8%
